Assay [1] can be described thus: Nuclear factor erythroid 2-related factor 2/antioxidant responsive element (Nrf2/ARE) small molecule agonists: qHTS cell viability counter screen in human keratinocytes (AID 1919968; active means well fitted curve in the direction sought with a large enough effect in the repeat runs; an effect the other way counts as inactive or inconclusive; further: nearly all actives have a fitted effect of over 55% in size). The gist of the method: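 HaCaT ARE reporter line, 1,500 cells/well; 5 h settle, 37 C/5% CO2; cpd in DMSO pinned; 23 h exposure; CellTiter-Fluor, 1 h; fluorescence.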
A general note: qHTS replaces the single test concentration by a dilution series.

The nature of assay [2]: Nuclear factor erythroid 2-related factor 2/antioxidant responsive element (Nrf2/ARE) small molecule agonists: luciferase reporter gene qHTS assay in human keratinocytes (AID 1919969). Further: nearly all actives have a fitted effect of over 35% in size. Further: potency means the concentration at half of the fitted maximal effect.
The target of assay [3] is Gonadotropin-releasing hormone receptor (Homo sapiens) (UniProt P30968). Description: Human gonadotropin-releasing hormone receptor (GnRHR) small molecule agonists, calcium flux assay in GnRHR-HEK293 cells (AID 1920063). Further: nearly all actives have a fitted effect of over 35% in size. The procedure, abridged:
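GnRHR-HEK293, 1500 cells/well, 18 h 37 C/5% CO2; Ca dye 1 h 37 C; cpd pinned (DMSO), agonist mode; kinetic FL 480/540, 3 min, 1 s reads; 15 conc, n=3.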
A general note: A change in cytosolic calcium serves as a functional read-out for many receptors and channels.

For assay [4], the target named is KiSS-1 receptor (Homo sapiens) (UniProt Q969F8). The assay is described as follows: Human kisspeptin (KISS1R) small molecule agonists, calcium flux assay in KISS1R-HEK293 cells (AID 1920064; active means well fitted curve in the direction sought with a large enough effect in the repeat runs; an effect the other way counts as inactive or inconclusive). The gist of the method:
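Stable human KISS1R HEK293 line; 18 h plating, 37 C/5% CO2; calcium dye 1 h 37 C; compound pin transfer; kinetic fluorescence Ex/Em 480/540, 3 min.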

Assay [5] can be described thus: G protein-coupled receptor (GPCR) small molecule agonists, calcium flux assay: HEK293 wild type cell line counter screen (AID 1920065). The procedure, abridged: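 Kinetic fluorescence at Ex/Em 480/540, recorded every second over 3 min, served as the read-out after compound addition. Each compound was tested at 15 concentrations in triplicate on cells pre-loaded with calcium dye for 1 h.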

Assay [6] is described as follows: p53 small molecule agonists, cell-based qHTS assay with human liver microsomes: qHTS cell viability counter screen (AID 1963579). Further: nearly all actives have a fitted effect of over 45% in size. The procedure, abridged: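 p53RE-bla cells (4,000/well) were pre-incubated 5 h at 37 C, then given compounds in DMSO plus human liver microsomes (0.5 mg/mL final) and NADPH (0.5 mg/mL final) for 16 h at 37 C. Viability was read by CellTiter-Glo luminescence.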

Assay [7] is described as follows: p53 small molecule agonists, cell-based qHTS assay: qHTS cell viability counter screen (AID 1963581). Further: nearly all actives have a fitted effect of over 45% in size. The procedure, abridged: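 HCT-116 p53RE-bla cells, 4,000/well, plated 5 h before compound pin transfer; 16 h at 37 C; bla substrate 2 h RT; then CellTiter-Glo, 30 min RT, luminescence.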
Assay [8] deals with 5-hydroxytryptamine receptor 2A (Homo sapiens) (UniProt P28223). Description: 5-hydroxytryptamine receptor 2A (HTR2A) small molecule antagonists, cell-based qHTS assay (AID 1963586). Further: nearly all actives have a fitted effect of over 45% in size. The gist of the method: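 Antagonist-mode intracellular calcium assay: DOI (4 nM) added after 5 min compound pre-incubation at room temperature to dye-loaded HTR2A-CHO cells. Fluorescence followed for 3 min, sampled every second.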
Chain of 5-hydroxytryptamine receptor 2A (Homo sapiens) (P28223 whole entry, looked up): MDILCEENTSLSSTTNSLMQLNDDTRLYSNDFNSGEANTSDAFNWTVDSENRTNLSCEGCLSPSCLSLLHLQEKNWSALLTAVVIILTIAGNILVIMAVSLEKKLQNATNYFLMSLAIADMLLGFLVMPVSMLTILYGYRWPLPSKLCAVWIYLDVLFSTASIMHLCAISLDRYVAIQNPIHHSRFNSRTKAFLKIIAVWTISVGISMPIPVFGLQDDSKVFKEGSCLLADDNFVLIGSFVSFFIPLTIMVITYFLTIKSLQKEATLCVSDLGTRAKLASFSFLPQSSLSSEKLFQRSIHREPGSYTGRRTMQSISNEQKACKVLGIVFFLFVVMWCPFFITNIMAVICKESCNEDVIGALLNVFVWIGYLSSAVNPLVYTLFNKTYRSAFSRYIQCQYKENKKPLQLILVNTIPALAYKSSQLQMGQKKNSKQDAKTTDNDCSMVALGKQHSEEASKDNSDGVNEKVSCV

Assay [9] shares this target. Description: 5-hydroxytryptamine receptor 2A (HTR2A) small molecule agonists, cell-based qHTS assay (AID 1963587). Further: nearly all actives have a fitted effect of over 30% in size. Further: potency means the concentration at half of the fitted maximal effect. The procedure, abridged: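 HTR2A-CHO cells, plated 18 h at 37 C/5% CO2, dye-loaded 1 h at 37 C; compounds in DMSO added by pin tool (agonist mode). Intracellular calcium flux read as kinetic fluorescence on FDSS over 2 min at 1 s intervals.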
The target of assay [10] is Muscarinic acetylcholine receptor M1 (Homo sapiens) (UniProt P11229). Description: Cholinergic receptor muscarinic 1 (CHRM1) small molecule antagonists, cell-based qHTS assay (AID 1963588). Further: nearly all actives have a fitted effect of over 40% in size. The procedure, abridged:
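CHRM1-CHO calcium-flux assay, antagonist mode. Cells were seeded 18 h, dye-loaded 1 h at 37 C and given compound for 5 min at RT, then acetylcholine was added at 50nM. FDSS fluorescence was read 3 min; 15 concentrations, three runs.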

For assay [11] the target is unchanged. The assay is described as follows: Cholinergic receptor muscarinic 1 (CHRM1) small molecule agonists, cell-based qHTS assay (AID 1963589). Further: nearly all actives have a fitted effect of over 35% in size. The gist of the method:
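Human M1 in stable CHO line; 18 h plating, 1 h dye load 37 C; cpd added (agonist mode); Ca2+ fluorescence kinetic read, 1 s intervals; 15 conc, 3 runs.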

Assay [12] is described as follows: cAMP Responsive Elements (CRE) small molecule antagonists, cell-based qHTS assay (AID 1963591; active means well fitted inhibition curve with a large enough effect in the signal ratio in the repeat runs, not every such curve was filed as active; the % refers to the signal ratio). The gist of the method:
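Beta-lactamase reporter read by FRET substrate (LiveBLAzer B/G) after 2 h at room temperature. CRE-bla HEK293T cells had received compound plus 0.25 uM (final) NKH477 for 3 h at 37 °C.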

The target in assay [13] is Beta-2 adrenergic receptor (Homo sapiens) (UniProt P07550). The assay is described as follows: Adrenergic beta2 receptor (ADRB2) small molecule antagonists, cell-based qHTS assay (AID 1963592). Further: series mostly up to about 92 µM; nearly all actives have a fitted effect of over 50% in size. The gist of the method: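 Cells (CHO, stable ADRB2 overexpression) incubated 18-20hr at 37C; compounds added from DMSO; agonist mix (1nM isoproterenol, 100uM IBMX, 25uM Ro-20-1724) added; 0.5hr RT; d2-cAMP and anti-cAMP-cryptate added; 1hr RT; 665/615 nm read.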
Chain of Beta-2 adrenergic receptor (Homo sapiens) (P07550 whole entry, looked up): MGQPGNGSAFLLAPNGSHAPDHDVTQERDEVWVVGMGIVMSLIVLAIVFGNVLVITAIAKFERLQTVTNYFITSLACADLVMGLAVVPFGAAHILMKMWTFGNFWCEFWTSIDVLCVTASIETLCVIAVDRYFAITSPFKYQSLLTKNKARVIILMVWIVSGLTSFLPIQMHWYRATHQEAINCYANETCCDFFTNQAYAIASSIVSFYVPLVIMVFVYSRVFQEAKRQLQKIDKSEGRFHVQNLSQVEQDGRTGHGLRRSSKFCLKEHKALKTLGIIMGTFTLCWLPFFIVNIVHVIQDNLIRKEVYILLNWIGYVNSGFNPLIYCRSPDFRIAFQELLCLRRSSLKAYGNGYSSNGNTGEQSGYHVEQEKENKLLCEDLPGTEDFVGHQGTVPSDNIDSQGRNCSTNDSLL

Assay [14] shares this target. Description: Adrenergic beta2 receptor (ADRB2) small molecule agonists, cell-based qHTS assay (AID 1963593).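 Further: CHO cells stably overexpressing human ADRB2.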 The procedure, abridged: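 CHO cells stably over-expressing ADRB2 were plated overnight at 37C, then dosed with compounds plus a stimulation mix containing 100uM IBMX and 25uM Ro-20-1724 for 0.5hr at room temperature. cAMP was measured by HTRF competition, 1hr.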

For assay [15], the target named is D(2) dopamine receptor (Homo sapiens) (UniProt P14416). Description: Dopamine D2 receptor (DRD2) small molecule agonists, cell-based qHTS assay (AID 1963594). Further: nearly all actives have a fitted effect of over 35% in size. Further: potency means the concentration at half of the fitted maximal effect. The gist of the method: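 HEK293 cells stably expressing DRD2 were cultured 24 h at 37 C, then given Ro20-1724 (0.1 mM final) and compounds for 10 min at room temperature. NKH477 (200nM) was then added for 30 min. cAMP was read by HTRF.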
Chain of D(2) dopamine receptor (Homo sapiens) (P14416 whole entry, looked up): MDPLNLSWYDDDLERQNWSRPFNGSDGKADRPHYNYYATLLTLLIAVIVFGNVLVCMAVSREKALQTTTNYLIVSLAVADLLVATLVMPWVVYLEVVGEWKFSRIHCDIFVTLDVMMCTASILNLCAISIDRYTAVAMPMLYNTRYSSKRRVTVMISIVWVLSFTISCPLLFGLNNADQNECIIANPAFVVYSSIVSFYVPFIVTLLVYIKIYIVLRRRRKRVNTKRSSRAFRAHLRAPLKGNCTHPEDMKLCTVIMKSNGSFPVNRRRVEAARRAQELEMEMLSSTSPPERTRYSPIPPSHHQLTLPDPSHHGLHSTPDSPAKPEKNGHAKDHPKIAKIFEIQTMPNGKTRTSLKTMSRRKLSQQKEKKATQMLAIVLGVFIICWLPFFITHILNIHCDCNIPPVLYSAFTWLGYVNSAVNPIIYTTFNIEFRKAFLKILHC

Assay [16] shares this target. The assay is described as follows: Dopamine D2 receptor (DRD2) small molecule antagonists, cell-based qHTS assay (AID 1963595; active means well fitted inhibition curve with a large enough effect in the signal ratio in the repeat runs, with a control signal flat; the % refers to the signal ratio). The gist of the method:
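HEK293 cells stably expressing DRD2, preincubated with 0.1 mM Ro20-1724 and compounds 10 min, were stimulated with 200 nM NKH477 plus 12 nM quinpirole for 30 min at room temperature; cAMP measured by HTRF (665/620 nm).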

Assay [17] in a line: p53 small molecule agonists, cell-based qHTS assay with rat liver microsomes: qHTS cell viability counter screen (AID 1963580). Further: nearly all actives have a fitted effect of over 45% in size. The procedure, abridged:
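p53RE-bla HCT-116 cells (4,000/well) rested 5 h at 37 C, then given Tox21 compounds in DMSO with rat liver microsomes (0.5 mg/mL final) plus NADPH (0.5 mg/mL final) for 16 h at 37 C. Viability read by CellTiter-Glo luminescence after 30 min at room temperature.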

Assay [18] can be described thus: cAMP Responsive Elements (CRE) small molecule agonists, cell-based qHTS assay (AID 1963590). The procedure, abridged: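 HEK 293T CRE-bla, 2,000 cells/well, 18 h preincubation 37 C/5% CO2; cpds (DMSO) pinned, 3 h; LiveBLAzer B/G FRET substrate, 2 h RT.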
The nature of assay [19]: p53 small molecule agonists, cell-based qHTS assay (AID 1963582; active means well fitted activation curve with a large enough effect in the signal ratio in the repeat runs, not every such curve was filed as active; the % refers to the signal ratio). The procedure, abridged: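 Reporter line: p53RE-bla. Pre-incubation 5 h, 37 C, 5% CO2; compound (DMSO, pin tool) 16 h, 37 C; B/G FRET substrate 2 h RT; fluorescence intensity read.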

For eight compounds, Potency results are on record in PubChem BioAssay (Tox21).

Results filed as inconclusive are left out. Calls of active or inactive are those of the source. Unless noted, the call rests on the fitted dose curve.

Chain of Muscarinic acetylcholine receptor M1 (Homo sapiens) (P11229 whole entry, looked up): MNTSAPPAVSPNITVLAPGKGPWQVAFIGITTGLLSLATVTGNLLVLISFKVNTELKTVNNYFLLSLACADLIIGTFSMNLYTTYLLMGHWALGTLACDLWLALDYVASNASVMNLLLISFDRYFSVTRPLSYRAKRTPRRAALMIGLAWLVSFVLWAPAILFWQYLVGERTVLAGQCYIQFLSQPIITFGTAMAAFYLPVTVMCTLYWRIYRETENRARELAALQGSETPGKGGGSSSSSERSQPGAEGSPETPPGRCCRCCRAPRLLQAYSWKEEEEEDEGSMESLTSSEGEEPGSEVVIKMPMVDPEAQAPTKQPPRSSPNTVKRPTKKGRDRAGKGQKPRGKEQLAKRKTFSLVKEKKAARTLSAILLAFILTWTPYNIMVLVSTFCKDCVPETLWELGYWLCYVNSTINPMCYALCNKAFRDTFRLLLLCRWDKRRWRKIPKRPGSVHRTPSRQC
Chain of KiSS-1 receptor (Homo sapiens) (Q969F8 whole entry, looked up): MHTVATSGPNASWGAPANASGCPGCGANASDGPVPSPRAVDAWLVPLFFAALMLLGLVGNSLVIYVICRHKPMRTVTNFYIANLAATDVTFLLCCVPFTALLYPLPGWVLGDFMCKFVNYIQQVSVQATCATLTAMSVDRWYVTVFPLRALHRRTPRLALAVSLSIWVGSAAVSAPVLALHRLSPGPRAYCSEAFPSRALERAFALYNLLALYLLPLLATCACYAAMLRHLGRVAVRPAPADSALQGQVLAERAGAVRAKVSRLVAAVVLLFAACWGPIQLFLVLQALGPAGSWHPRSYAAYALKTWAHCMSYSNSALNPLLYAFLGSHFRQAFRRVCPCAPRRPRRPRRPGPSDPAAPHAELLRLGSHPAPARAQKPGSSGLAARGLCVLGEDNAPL
Chain of Gonadotropin-releasing hormone receptor (Homo sapiens) (P30968 whole entry, looked up): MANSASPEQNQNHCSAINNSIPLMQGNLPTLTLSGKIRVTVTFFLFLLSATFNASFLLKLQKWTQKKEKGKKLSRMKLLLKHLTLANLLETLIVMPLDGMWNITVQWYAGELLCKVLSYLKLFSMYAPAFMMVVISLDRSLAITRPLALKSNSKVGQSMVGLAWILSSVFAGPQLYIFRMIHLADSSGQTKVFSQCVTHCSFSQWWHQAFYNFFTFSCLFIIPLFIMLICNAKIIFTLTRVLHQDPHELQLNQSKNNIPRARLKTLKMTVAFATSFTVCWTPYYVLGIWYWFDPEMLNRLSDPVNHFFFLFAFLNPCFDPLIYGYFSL

Consider `COP(=S)(Oc1cc(Cl)c(Br)cc1Cl)c1ccccc1` (stereo not drawn), for which the Potency result in [1], in assay [3], in assay [4], in [5], in assay [6] and in assay [7] was “inactive” in each case. In addition, the Potency result in [8], in assay [9], in assay [10], in assay [11], in [12] and in assay [13] was “inactive” throughout. The Potency result in assay [14], in assay [15] and in assay [16] was “inactive” throughout. Moreover, the Potency in [2] is 48.6 µM (active).
On to `CCCCC(CC)COP(=O)(Oc1ccccc1)Oc1ccccc1` (stereo not drawn), for which the Potency entry in assay [1], in assay [3], in assay [4], in assay [5], in assay [6] and in [7] was “inactive” each time. In addition, the Potency result in assay [8], in [9], in assay [10], in assay [13], in assay [14] and in assay [15] was “inactive” in each case. Further, in assay [16], the Potency result is “inactive”. Besides, in assay [2], the Potency is 30.6 µM (active).
On to `CCOC1Oc2ccc(OS(C)(=O)=O)cc2C1(C)C` (stereo not drawn), for which the Potency result in assay [1], in assay [2], in [3], in [4], in assay [5] and in assay [17] was “inactive” each time. Moreover, the Potency result in assay [7], in assay [8], in assay [9], in [10], in assay [18] and in assay [12] was “inactive” throughout. The Potency entry in assay [13], in [14], in assay [15] and in [16] was “inactive” in each case.
`CNC(=O)Oc1cc(C)c(N(C)C)c(C)c1`: the Potency result in assay [1], in assay [2], in assay [3], in assay [4], in assay [5] and in [6] was “inactive” each time. Moreover, the Potency result in assay [7], in assay [19], in [8], in assay [10], in [11] and in [18] was “inactive” each time. Moreover, the Potency result in assay [12], in [15] and in assay [16] was “inactive” in each case.
`NCCc1cc(O)c(O)cc1O`: the Potency result in [1], in assay [2], in assay [3], in assay [4], in assay [5] and in [6] was “inactive” in each case. Moreover, the Potency result in assay [17], in assay [10], in [11], in [18], in assay [12] and in [13] was “inactive” in each case. Further, the Potency result in assay [14], in assay [15] and in assay [16] was “inactive” each time. The Potency in [9] is 23.9 µM (active).
Turning to `CC(C)N(CCC(C(N)=O)(c1ccccc1)c1ccccn1)C(C)C` (stereo not drawn), the Potency result in assay [1], in [2], in assay [3], in assay [4], in assay [5] and in assay [6] was “inactive” in each case. In addition, the Potency result in assay [17], in assay [8], in assay [9], in assay [11], in assay [18] and in assay [12] was “inactive” each time. Besides, the Potency entry in assay [13], in assay [14] and in assay [16] was “inactive” each time. Also, the Potency in [15] is 11.4 µM (active).
Regarding `CCC(C)Nc1c([N+](=O)[O-])cc(C(C)(C)C)cc1[N+](=O)[O-]` (stereo not drawn), the Potency entry in assay [1], in assay [3], in assay [4], in [5], in assay [17] and in assay [7] was “inactive” in each case. Also, the Potency entry in [8], in assay [10], in [11], in [18], in assay [12] and in [13] was “inactive” throughout. Further, the Potency result in [15] and in assay [16] was “inactive” each time. Also, the Potency in assay [2] was 54.5 µM (active).
Take `CCOC(=O)c1cn2nc(OP(=S)(OCC)OCC)cc2nc1C`: the Potency result in [1], in [2], in assay [3], in assay [4], in assay [5] and in [17] was “inactive” each time. Moreover, the Potency entry in assay [7], in assay [19], in assay [8], in [9], in assay [11] and in assay [13] was “inactive” in each case. Besides, the Potency result in assay [14], in assay [15] and in [16] was “inactive” each time.
